Our source for the Potency and outcome values is PubChem BioAssay (NCATS).

Results filed as inconclusive are left out. Active and inactive are the calls of the source. Unless noted, calls come from the whole dose curve; as a rule, active = well fitted curve in the direction sought with a large enough effect; inconclusive = small, poorly fitted or top-dose-only effect, or another doubt; inactive = no such curve, though single readings can be large; an effect the other way counts as inactive or inconclusive.

Assay [1] in a line: Primary qHTS for small molecule stabilizers of the endoplasmic reticulum resident proteome: Secreted ER Calcium Modulated Protein (SERCaMP) assay (AID 1508630). The method in brief:
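The SH-SY5Y reporter protocol was run at 3 concentrations up to 38.3 uM (primary) or 11 concentrations (follow-up): 16 h compound, 100 nM thapsigargin for 4 h, then extracellular luciferase luminescence.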

The target in assay [2] is Cytochrome P450 2D6 (Homo sapiens) (UniProt P10635). The assay can be described thus: Cytochrome P450 family 2 subfamily D member 6 (CYP2D6) small molecule antagonists: luciferase biochemical (cell-free) qHTS assay (AID 1645840; active = well fitted curve in the direction sought with a large enough effect in the repeat runs; an effect the other way counts as inactive or inconclusive; note: series mostly up to about 57 µM; nearly all actives have a fitted effect of over 55% in size). The method in brief:
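P450-Glo CYP2D6 system: proluciferin substrate converted by enzyme to luciferin, read by luminescence proportional to activity. Enzyme-substrate mix with compound 10 min at room temperature, then NADPH regeneration 1 h before detection reagent.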
A general note: In qHTS, concentration-response curves come from the screen itself.

The target of assay [3] is Cytochrome P450 2C9 (Homo sapiens) (UniProt P11712). The assay can be described thus: Cytochrome P450 family 2 subfamily C member 9 (CYP2C9) small molecule antagonists: luciferase biochemical (cell-free) qHTS assay (AID 1645842; active = well fitted curve in the direction sought with a large enough effect in the repeat runs; an effect the other way counts as inactive or inconclusive; note: nearly all actives have a fitted effect of over 55% in size; note: potency is the fitted concentration of half-maximal effect). The gist of the method:
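P450-Glo CYP2C9 system: proluciferin substrate with enzyme in mix containing 0.4% BSA, 10 min at room temperature, then NADPH regeneration solution added and incubated 1 h at 37C. Detection reagent stopped reaction; luminescence read after 20 min as RLU.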

Assay [4] can be described thus: Primary qHTS for inhibitors of nuclear receptor binding SET domain protein 2 (NSD2) in an isogenic RCH-ACV NSD2 p.E1099K mutant (9B) (AID 1645876). Note: nearly all actives have a fitted effect of over 70% in size. Note: potency is the fitted concentration of half-maximal effect.
Assay [5] deals with Papain (Carica papaya) (UniProt P00784). In words: Primary qHTS assay for inhibitors of the protease papain (AID 1645873).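 Note: papain turnover of Z-FR-AMC read as the AMC fluorescence gain over 10 min; series mostly up to about 50 µM.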
Chain of Papain (Carica papaya) (P00784 whole entry, looked up): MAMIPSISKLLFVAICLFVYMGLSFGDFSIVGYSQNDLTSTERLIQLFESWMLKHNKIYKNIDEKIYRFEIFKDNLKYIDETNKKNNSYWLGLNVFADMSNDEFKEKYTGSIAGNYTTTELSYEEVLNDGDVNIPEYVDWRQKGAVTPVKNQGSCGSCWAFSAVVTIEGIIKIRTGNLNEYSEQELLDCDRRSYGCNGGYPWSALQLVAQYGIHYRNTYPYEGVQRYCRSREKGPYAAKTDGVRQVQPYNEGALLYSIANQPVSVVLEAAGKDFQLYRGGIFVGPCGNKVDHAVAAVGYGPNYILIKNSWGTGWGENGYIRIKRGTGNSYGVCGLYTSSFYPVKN

Chain of Cytochrome P450 2C9 (Homo sapiens) (P11712 whole entry, looked up): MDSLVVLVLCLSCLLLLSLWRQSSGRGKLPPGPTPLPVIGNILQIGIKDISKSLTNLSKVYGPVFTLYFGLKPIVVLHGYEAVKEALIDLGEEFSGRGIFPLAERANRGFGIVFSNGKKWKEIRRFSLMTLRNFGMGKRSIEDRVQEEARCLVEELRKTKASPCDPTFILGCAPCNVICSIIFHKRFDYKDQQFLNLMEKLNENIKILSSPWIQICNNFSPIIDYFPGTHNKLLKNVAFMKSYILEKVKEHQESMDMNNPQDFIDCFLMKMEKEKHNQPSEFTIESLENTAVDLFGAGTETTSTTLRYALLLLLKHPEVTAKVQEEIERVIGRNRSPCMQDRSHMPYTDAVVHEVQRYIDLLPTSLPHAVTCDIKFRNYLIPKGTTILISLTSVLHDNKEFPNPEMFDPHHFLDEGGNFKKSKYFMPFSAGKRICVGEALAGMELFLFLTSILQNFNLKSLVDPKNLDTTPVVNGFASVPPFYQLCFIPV
Chain of Cytochrome P450 2D6 (Homo sapiens) (P10635 whole entry, looked up): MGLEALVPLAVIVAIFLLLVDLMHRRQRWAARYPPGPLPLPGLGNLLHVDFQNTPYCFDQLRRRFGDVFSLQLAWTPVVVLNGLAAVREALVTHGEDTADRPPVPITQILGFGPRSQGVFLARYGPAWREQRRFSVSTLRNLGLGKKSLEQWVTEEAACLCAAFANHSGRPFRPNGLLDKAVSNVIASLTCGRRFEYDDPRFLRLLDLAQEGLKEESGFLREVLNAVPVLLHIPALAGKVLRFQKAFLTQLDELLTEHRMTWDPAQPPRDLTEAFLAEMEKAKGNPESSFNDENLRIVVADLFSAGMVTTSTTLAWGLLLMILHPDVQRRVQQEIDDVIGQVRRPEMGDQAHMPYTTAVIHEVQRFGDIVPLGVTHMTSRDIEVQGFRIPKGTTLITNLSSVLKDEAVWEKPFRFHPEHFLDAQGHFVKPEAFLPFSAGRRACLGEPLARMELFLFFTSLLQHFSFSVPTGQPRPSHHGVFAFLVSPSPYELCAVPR

Consider `CO[C@@H]1[C@@H](OC)[C@H](C)[C@@](O)(CC(=O)O)O[C@H]1[C@H](C)[C@H]1O[C@@]2(CC[C@@](C)([C@H]3CC[C@@](C)([C@@H]4O[C@@H]([C@H]5O[C@](C)(O)[C@H](C)C[C@@H]5C)C[C@@H]4OC4C[C@H](OC)[C@@H](OC)[C@H](C)O4)O3)O2)C[C@H](O)[C@H]1C` (stereo not given in full), for which the Potency result in assay [1], in assay [2] and in assay [3] was “inactive” each time. Also, the Potency in assay [4] is 0.596 µM (active).
With `CCCCC(CC)COC(=O)c1ccccc1C(=O)O` (stereo not given), the Potency result in assay [1] and in assay [4] was “inactive” each time. Moreover, in assay [3], the Potency was 6.26 µM (active).
As for `COC(=O)C1=C(C)NC(COC(N)=O)=C(C(=O)OC(C)C)C1c1cccc(Cl)c1Cl` (stereo not given), the Potency result in assay [1] is “inactive”. For the same molecule, the Potency in assay [3] is 4.36 µM (active); in assay [4], 18.8 µM (active).
As to `Nc1ncnc2n[nH]c(Nc3ccc(F)cc3)c12`, in assay [1], the Potency result was “inactive”. Besides, the result in assay [5] was inactive.
On to `NS(=O)(=O)c1cc(C(=O)NN2C[C@H]3[C@H]4CCC(C4)[C@H]3C2)ccc1Cl`, for which the Potency result in assay [1] and in assay [3] was “inactive” each time.
`O=C(O)c1ccccc1Nc1cc(Cl)ccc1C(=O)O`: the Potency entry in assay [1], in assay [2], in assay [3] and in assay [4] was “inactive” in each case.
`C[N+](C)(C)CCO`: the Potency result in assay [1] was “inactive”. The molecule was called inactive in assay [5].
